Test results as given in PubChem BioAssay (NCI).
The panel holds about 83,000 compounds, 20% with a hit somewhere; the sample as a whole holds those more often.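 Each cell line was grown in a 96-well plate and treated with one concentration of compound for 48 hours. Values below 10 were considered active.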 Values without a mark were called inactive. Calls of active or inactive are those of the source.

system: OVCAR-3 ovarian; assay: NCI-60 one-dose screen, 48 h (100 = growth as untreated, 0 = no growth, -100 = all killed); conditions: 10 µM unless noted

SMILES | growth
CC(C)(C)c1nn(-c2ccccc2)c2c1CC1(CN2Cc2ccc3c(c2)OCO3)C(=O)c2ccccc2C1=O | 123%
COc1ccc(-c2cc(-c3ccc(N(C)C)cc3)nc(NC(=O)c3ccncc3)n2)cc1 | 98.8%
Nc1nc(-c2ccc(F)cc2)cc(-c2cnn(-c3ccccc3)n2)n1 | 105%
CC(=O)CC(C)(C)c1ccc(Cl)cc1 | 97.4%
Nc1c(C(=O)Nc2ccccc2Cl)sc2nc3c(cc12)CCCCCC3 | 21.5%
O=C(Nc1ccc(Nc2cc(Nc3ccccc3)ncn2)cc1)Nc1cc(C(F)(F)F)ccc1F | 88.5%
CCOC(=O)C(Cc1cc(I)c(O)c(I)c1)NC(=O)c1ccccc1 (stereo not given) | 108%
CC[C@H](Nc1cc(C)nc(N)n1)c1nc2cccc(NCc3ccc(C(=O)NO)cc3)c2c(=O)n1-c1ccccc1 | 16.4%
C=C1CCC2C3(C)COC(c4cccc(Cl)c4)OC3CCC2(C)C1/C=C/C1=CCOC1=O (stereo not given) | 76.9%
CCN(CC)CC(O)CNc1c2ccc([N+](=O)[O-])cc2nc2cc(OC)c(OC)cc12 (stereo not given) | -37.7% (active)
COc1cc(-c2c3sc(=O)[nH]c3nc3c2c(=O)[nH]n3C(C)C)cc2c1OCO2 | 114%
O=S(=O)(Nc1ccc(F)c(Cl)c1)c1ccc(-c2cnc(C3CC3)o2)cc1 | -8.13% (active)
COc1ccc(/C=c2/c(=O)[nH]c3nc4sc(C)c(C)c4c(=O)n23)cc1 | 101%
Fc1ccc(Cc2ccc(F)cc2)cc1 | 112%
CC(C)c1c(C(=O)Nc2ccccc2)c(-c2ccccc2)c(-c2ccc(F)cc2)n1CC[C@@H]1CC=CC(=O)O1 | -73.3% (active)
COc1ccc2nc3cc(Cl)ccc3c(N3CCN(c4ccnc(N5CCN(C)CC5)n4)CC3)c2c1 | -39.4% (active)
COc1cc(NCCCCN=C(N)NC(N)=NC(C)C)c2ncccc2c1 | -43.7% (active)
CS(=O)CCCCCN=C=S (stereo not given) | -20.4% (active)
O=C(CO[N+](=O)[O-])Nc1ccc(C(=O)/C=C/c2ccc3c(c2)OCO3)cc1 | 80.6%

SMILES | growth
O=C(CCN1CCOCC1)Nc1ccc(Cn2nnc3c2C(=O)c2nnn(Cc4ccc(NC(=O)CCN5CCOCC5)cc4)c2C3=O)cc1 | -1.65% (active)
O=C1Nc2ccccc2/C1=C/C(=N/c1nnc(-c2ccc(Cl)cc2)s1)c1ccccc1 | -70.1% (active)
Cc1ccc(SCN2CCN(c3cccc(Cl)c3)CC2)cc1 | 106%
COc1ccccc1N1CCN(CCn2c(=O)c3c(c4ccccc4n3C)n(C)c2=O)CC1 | 103%
CS(=O)(CCCCN=C=S)=NC(=O)c1c(F)c(F)c(F)c(F)c1F (stereo not given) | 102%
O=C(Cn1cc(CN2C(=O)c3ccccc3S2(=O)=O)nn1)Nc1ccc([N+](=O)[O-])cc1Cl | 105%
c1ccc(-c2nc(N3CCOCC3)c3c4c(sc3n2)CCCCC4)nc1 | 74.2%
O=[N+]([O-])c1c(F)cccc1Nc1cccc(F)c1 | 109%
CC1(C)CC(=O)C(c2c(-c3ccccc3)[nH]c3[nH]c(=S)[nH]c(=O)c23)=C(O)C1 | 124%
O=C([C@@H](COCc1ccccc1)N1C(=O)[C@@H](N2C(=O)OC[C@@H]2c2ccccc2)[C@H]1/C=C/c1ccccc1)N1CCC(CCN2CCCCC2)CC1 | 91.5%
COc1cc(/C=N\NC(=O)CN2CCN(c3cc4c(cc3F)c(=O)c(C(=O)N/N=C/c3ccc(O)c(OC)c3)cn4C3CC3)CC2)ccc1O | 14.4%
CC/C=C\C[C@H](O)C/C=C1/C(=O)C=C[C@@H]1C/C=C\CCCC(N)=O | 3.26% (active)
ClC1=C2NC=NC2n2c(nnc2-c2ccc(Cl)cc2)N1 (stereo not given) | 120%
COc1ccc(C(=O)c2sc3nc(-c4ccccc4OC)ccc3c2N)cc1OC | 68.9%
CCN1CCN(Cc2ccc(NC(=O)Nc3nc4ccc(Oc5ccnc(C(=O)NC)c5)cc4s3)cc2C(F)(F)F)CC1 | -74.1% (active)
COc1ccc2nc3cc(Cl)ccc3c(N3CCN(c4nccc(NCc5ccccc5)n4)CC3)c2c1 | 63.3%
C=C1CCC2C3(C)COC(c4ccc(SC)cc4)OC3CCC2(C)C1C/C=C1/C(=O)OCC1O (stereo not given) | 71.4%
O=c1[nH]c(-c2ccccn2)nc2sc3c(c12)CCCCC3 | 40.3%
COc1ccc(C/C(C)=C(\c2ccc(Cl)cc2)c2ccc(OCCN3CCCCCC3)cc2)cc1 | 80.4%

system: HS 578T breast; assay: as above; conditions: 10 µM unless noted

SMILES | growth
CC(C)(C)c1nn(-c2ccccc2)c2c1CC1(CN2Cc2ccc3c(c2)OCO3)C(=O)c2ccccc2C1=O | 120%
COc1ccc(-c2cc(-c3ccc(N(C)C)cc3)nc(NC(=O)c3ccncc3)n2)cc1 | 97.2%
Nc1nc(-c2ccc(F)cc2)cc(-c2cnn(-c3ccccc3)n2)n1 | 106%
CC(=O)CC(C)(C)c1ccc(Cl)cc1 | 99.5%
Nc1c(C(=O)Nc2ccccc2Cl)sc2nc3c(cc12)CCCCCC3 | 17.3%
O=C(Nc1ccc(Nc2cc(Nc3ccccc3)ncn2)cc1)Nc1cc(C(F)(F)F)ccc1F | 78.9%
CCOC(=O)C(Cc1cc(I)c(O)c(I)c1)NC(=O)c1ccccc1 (stereo not given) | 87%
CC[C@H](Nc1cc(C)nc(N)n1)c1nc2cccc(NCc3ccc(C(=O)NO)cc3)c2c(=O)n1-c1ccccc1 | 32.1%
C=C1CCC2C3(C)COC(c4cccc(Cl)c4)OC3CCC2(C)C1/C=C/C1=CCOC1=O (stereo not given) | 96.1%
CCN(CC)CC(O)CNc1c2ccc([N+](=O)[O-])cc2nc2cc(OC)c(OC)cc12 (stereo not given) | -18.2% (active)
COc1cc(-c2c3sc(=O)[nH]c3nc3c2c(=O)[nH]n3C(C)C)cc2c1OCO2 | 105%
O=S(=O)(Nc1ccc(F)c(Cl)c1)c1ccc(-c2cnc(C3CC3)o2)cc1 | 11.3%
Fc1ccc(Cc2ccc(F)cc2)cc1 | 114%
CC(C)c1c(C(=O)Nc2ccccc2)c(-c2ccccc2)c(-c2ccc(F)cc2)n1CC[C@@H]1CC=CC(=O)O1 | 18.1%
COc1ccc2nc3cc(Cl)ccc3c(N3CCN(c4ccnc(N5CCN(C)CC5)n4)CC3)c2c1 | 106%
COc1cc(NCCCCN=C(N)NC(N)=NC(C)C)c2ncccc2c1 | 100%
CS(=O)CCCCCN=C=S (stereo not given) | 11.6%
O=C(CO[N+](=O)[O-])Nc1ccc(C(=O)/C=C/c2ccc3c(c2)OCO3)cc1 | 103%
O=C(CCN1CCOCC1)Nc1ccc(Cn2nnc3c2C(=O)c2nnn(Cc4ccc(NC(=O)CCN5CCOCC5)cc4)c2C3=O)cc1 | 44.9%

SMILES | growth
O=C1Nc2ccccc2/C1=C/C(=N/c1nnc(-c2ccc(Cl)cc2)s1)c1ccccc1 | 80.1%
Cc1ccc(SCN2CCN(c3cccc(Cl)c3)CC2)cc1 | 111%
COc1ccccc1N1CCN(CCn2c(=O)c3c(c4ccccc4n3C)n(C)c2=O)CC1 | 98.5%
CS(=O)(CCCCN=C=S)=NC(=O)c1c(F)c(F)c(F)c(F)c1F (stereo not given) | 88.7%
O=C(Cn1cc(CN2C(=O)c3ccccc3S2(=O)=O)nn1)Nc1ccc([N+](=O)[O-])cc1Cl | 92.9%
c1ccc(-c2nc(N3CCOCC3)c3c4c(sc3n2)CCCCC4)nc1 | 65%
O=[N+]([O-])c1c(F)cccc1Nc1cccc(F)c1 | 102%
CC1(C)CC(=O)C(c2c(-c3ccccc3)[nH]c3[nH]c(=S)[nH]c(=O)c23)=C(O)C1 | 123%
O=C([C@@H](COCc1ccccc1)N1C(=O)[C@@H](N2C(=O)OC[C@@H]2c2ccccc2)[C@H]1/C=C/c1ccccc1)N1CCC(CCN2CCCCC2)CC1 | 90.8%
COc1cc(/C=N\NC(=O)CN2CCN(c3cc4c(cc3F)c(=O)c(C(=O)N/N=C/c3ccc(O)c(OC)c3)cn4C3CC3)CC2)ccc1O | 63.5%
CC/C=C\C[C@H](O)C/C=C1/C(=O)C=C[C@@H]1C/C=C\CCCC(N)=O | 55.2%
ClC1=C2NC=NC2n2c(nnc2-c2ccc(Cl)cc2)N1 (stereo not given) | 112%
COc1ccc(C(=O)c2sc3nc(-c4ccccc4OC)ccc3c2N)cc1OC | 55.6%
CCN1CCN(Cc2ccc(NC(=O)Nc3nc4ccc(Oc5ccnc(C(=O)NC)c5)cc4s3)cc2C(F)(F)F)CC1 | -38.6% (active)
COc1ccc2nc3cc(Cl)ccc3c(N3CCN(c4nccc(NCc5ccccc5)n4)CC3)c2c1 | 83.3%
C=C1CCC2C3(C)COC(c4ccc(SC)cc4)OC3CCC2(C)C1C/C=C1/C(=O)OCC1O (stereo not given) | 102%
O=c1[nH]c(-c2ccccn2)nc2sc3c(c12)CCCCC3 | 81.7%
COc1ccc(C/C(C)=C(\c2ccc(Cl)cc2)c2ccc(OCCN3CCCCCC3)cc2)cc1 | 98.4%
